Inhibition data for one molecule are collected here from PubChem BioAssay AID493152 (Sanford-Burnham Center for Chemical Genomics, 2011).

The target in the assay is DNA dC->dU-editing enzyme APOBEC-3G (Homo sapiens) (UniProt Q9HC16). As to the kind of experiment: APOBEC3G deaminase inhibitor retest, confirmation, biochemical, fluorescence, single-stranded DNA substrate, single concentration (AID 493152). The following applies: recombinant A3G ssDNA deaminase, UDG/FAM-TAMRA fluorescence; at 20 µM; active compounds read high.
Sequence of DNA dC->dU-editing enzyme APOBEC-3G (Homo sapiens) (Q9HC16 whole entry, looked up): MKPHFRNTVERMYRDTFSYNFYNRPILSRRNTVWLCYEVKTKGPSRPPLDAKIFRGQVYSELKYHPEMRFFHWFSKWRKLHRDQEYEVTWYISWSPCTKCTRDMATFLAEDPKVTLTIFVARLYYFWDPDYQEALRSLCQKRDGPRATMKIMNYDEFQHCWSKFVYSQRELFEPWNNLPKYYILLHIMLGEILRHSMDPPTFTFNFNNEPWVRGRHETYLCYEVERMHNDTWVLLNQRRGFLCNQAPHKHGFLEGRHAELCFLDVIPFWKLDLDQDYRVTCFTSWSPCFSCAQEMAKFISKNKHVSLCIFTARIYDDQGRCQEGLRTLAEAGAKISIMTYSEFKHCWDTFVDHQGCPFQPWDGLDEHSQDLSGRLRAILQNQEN

Structures are written as SMILES. Some of the results follow. Active and inactive are the calls of the source.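 How the source made its calls: active means inhibition reaching a set limit in any replicate at 20 µM, the limit being 80% of the first screen's; inactive means the rest.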

On to `COC(=O)N(c1ccc(OC)cc1)P1(=S)OCCC(C)O1` (stereo unspecified), for which the inhibition was 42.1% (active).
